# Most compounds without a hit are left out; they make up all but 1.2% or so of the library.
# RGS4-Gao reg: human RGS4-Galphao interaction regulation; P09471; Multiplexed bead flow cytometry, RGS4-Galphao binding; actives lie on both sides; binding response (% of control), % at 10 µM; actives 0.33% (n = 220,000); in the data active = binding response below about 49% or above about 150%; inactive = in between;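 also: fluorescent Galphao activated with aluminum fluoride binding bead-coupled RGS4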
# Target sequence (P09471 whole entry, looked up): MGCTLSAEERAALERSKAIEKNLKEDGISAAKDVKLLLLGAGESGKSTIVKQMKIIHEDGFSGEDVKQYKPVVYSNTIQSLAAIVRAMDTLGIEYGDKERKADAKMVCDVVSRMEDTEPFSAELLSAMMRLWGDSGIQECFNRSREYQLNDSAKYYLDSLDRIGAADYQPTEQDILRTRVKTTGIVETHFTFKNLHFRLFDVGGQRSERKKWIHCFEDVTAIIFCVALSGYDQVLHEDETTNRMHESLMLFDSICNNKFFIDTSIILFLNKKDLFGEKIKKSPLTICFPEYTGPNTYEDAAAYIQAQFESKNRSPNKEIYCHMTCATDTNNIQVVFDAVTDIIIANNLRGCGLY
# Avidin bead fluor: compound fluoresces at 488/530 nm on avidin beads; compound fluorescence 488/530 nm, flow cytometry; stronger effect = higher value; fluorescence (KMESF) at 10 µM; actives 0.38% (n = 220,000); AID 1775; in the data active = fluorescence above about 47
# RGS16-Gao HTS: RGS16-Galphao interaction regulator (human); binding response (% of control), % at 10 µM; O15492+P09471; actives 0.38% (n = 220,000); bead-based flow cytometry RGS16-Galphao binding, fluorescence; actives lie on both sides;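 also: Galphao activated by GDP with aluminum fluoride before binding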
# RGS8-Gao: regulators of human RGS8-Galphao interaction; actives 0.34% (n = 220,000); multiplexed bead flow cytometry, RGS8-Galphao binding; actives lie on both sides; P09471; response (percent of control binding), % at 10 µM; in the data active = response below about 60% or above about 140%; inactive = in between;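 also: Galphao activated as the GDP aluminium fluoride complex binding bead-coupled RGS8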
# RGS7-Gao reg: human RGS7-Galphao interaction regulation; binding response (% of control), % at 10 µM; P09471; Multiplexed bead flow cytometry, RGS7-Galphao binding; actives lie on both sides; actives 0.35% (n = 220,000); AID 1439; in the data active = binding response below about 49% or above about 150%; inconclusive = no clear call, values can overlap the other calls; inactive = in between;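 also: fluorescent Galphao held in activated GDP-AlF4 state binding bead-coupled RGS7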
# GSH bead fluor: compound fluoresces at 488/530 nm on GSH beads | GSH beads flow cytometry, compound fluorescence 488/530 nm; stronger effect = higher value | fluorescence (KMESF) at 10 µM | actives 0.25% (n = 190,000) | AID 1776; in the data active = fluorescence above about 89;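 also: glutathione beads carrying GST-tagged Bcl family fusion proteins plus one bare bead set; values are compound well signal with DMSO vehicle wells as background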
# RGS-Gao: modulates binding between human RGS4 and Galphao. actives 99% (n = 1,600). multiplexed bead flow cytometry, RGS–Galpha-o binding. shares compounds with RGS16-Gao HTS. RGS4–Galpha-o binding response, % at 10 µM;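 also: fluorescently labeled Galpha-o bound to GDP with aluminium fluoride binding biotinylated RGS beads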
# Avidin counter: interferes with biotinylated probe binding to avidin beads; inhibition, % at 10 µM; 1,700 tested, under 10 active; shares compounds with RGS16-Gao HTS; streptavidin beads, fluorescein-biotin binding, flow cytometry; AID 1783;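 active = inhibition above 50%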;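 also: median green fluorescence of gated singlet beads compared with DMSO control wells; 0% = DMSO wells and 100% = complete loss of bead fluorescence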
# RGS8-Gao confirm: confirmation of regulators of human RGS8-Galphao interaction; AID 1836; bead-based flow cytometry RGS8-Galphao binding, fluorescence; actives lie on both sides; binding response (% of control), % at 10 µM; actives 3% (n = 1,700); shares compounds with RGS16-Gao HTS; in the data active = binding response below about 72% or above about 130%; inactive = in between;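 also: Galphao activated as GDP AlF4 complex before binding bead RGS8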
# RGS7-Gao confirm: confirmation of regulators of human RGS7-Galphao interaction; shares compounds with RGS16-Gao HTS; bead-based flow cytometry RGS7-Galphao binding; actives lie on both sides; response (percent of control binding), % at 10 µM; actives 7.8% (n = 1,700); in the data active = response below about 75% or above about 130%; inactive = in between;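 also: fluorescent Galphao activated with GDP and aluminum fluoride binding bead-coupled RGS7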
# RGS16-Gao conf: RGS16-Galphao interaction regulation, single point confirmation | shares compounds with RGS16-Gao HTS | bead-based flow cytometry, RGS16-Galphao binding; actives lie on both sides | response (% of control binding), % at 10 µM | actives 4% (n = 1,700) | AID 1838; in the data active = response below about 74% or above about 130%; inactive = in between;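 also: Galphao activated as the GDP aluminium fluoride complex binding bead-coupled RGS16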
# RGS4-Gao single: RGS4-Galphao interaction regulation, single point confirmation; shares compounds with RGS16-Gao HTS; RGS4-Galphao binding, multiplexed bead flow cytometry; actives lie on both sides; binding response (% of control), % at 10 µM; actives 4% (n = 1,700); in the data active = binding response below about 74% or above about 130%; inactive = in between
# RGS19-Gao single: RGS19-Galphao interaction regulation, single point confirmation | actives 5% (n = 1,700) | bead-based flow cytometry RGS19-Galphao binding; actives lie on both sides | shares compounds with RGS16-Gao HTS | response (percent of control binding), % at 10 µM; in the data active = response below about 50% or above about 160%; inactive = in between;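 also: 100% = no compound control and 0% = blank background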
# Target sequence (P09471 whole entry, looked up): as above
# Target sequence (P49795 whole entry, looked up): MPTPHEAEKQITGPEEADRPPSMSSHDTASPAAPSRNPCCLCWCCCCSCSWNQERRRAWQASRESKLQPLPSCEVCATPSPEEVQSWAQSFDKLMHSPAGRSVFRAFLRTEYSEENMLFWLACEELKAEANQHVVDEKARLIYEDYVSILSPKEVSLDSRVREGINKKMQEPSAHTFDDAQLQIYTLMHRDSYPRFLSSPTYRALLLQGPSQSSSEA
# * hit, by the source's call; u = inconclusive; x = not tested or not shown; [ ] = another dose, or the depositor's remark. Unless noted, no rule for the calls is given here.
SMILES,RGS4-Gao reg,Avidin bead fluor,RGS16-Gao HTS,RGS8-Gao,RGS7-Gao reg,GSH bead fluor,RGS-Gao,Avidin counter,RGS8-Gao confirm,RGS7-Gao confirm,RGS16-Gao conf,RGS4-Gao single,RGS19-Gao single
CCCc1nc(SCC(=O)c2ccc(F)cc2)c2ccccc2n1,104,8,104,102,103,21,x,x,x,x,x,x,x
COC(=O)c1ccccc1COn1c(=O)c[n+]([O-])c2ccccc21,231*[activator],45,187,91,158*[activator],19,x,0,101,100,99,103,96
Cc1cccc(C(=O)NCC(=O)OCC(=O)N2CCc3ccccc32)c1,101,13,101,100,u,10,x,x,x,x,x,x,x
O=C(Nc1ccccc1)Nc1snnc1C(=O)Nc1cccc(O)c1,16*,2,12*,24*,16*,15,x,2,105,113,106,106,105
COc1ccc(-n2c(N)c(C(=O)Nc3c(C)n(C)n(-c4ccccc4)c3=O)c3nc4ccccc4nc32)cc1,315*[activator],116*,288*[activator],141*[activator],u,x,x,0,102,105,101,102,100
COc1ccc(OCCNS(=O)(=O)c2ccccc2)cc1,94,9,98,97,96,9,x,x,x,x,x,x,x
O=C(COC(=O)c1ccc2c(c1)C(=O)N(c1cccc3ncccc13)C2=O)c1ccc(Cl)cc1,101,3,103,107,103,3,x,x,x,x,x,x,x
N#Cc1cc(C(=O)c2ccccc2O)cn(-c2nccs2)c1=O,57,5,22,58*,66,18,57*,1,106,104,105,102,115
CCCCn1c(=S)[nH]c2c(oc3ccc(Cl)cc32)c1=O,-5.2*,-3,-19*,5.1*,7.1*,21,x,-2,106,108,105,101,109
Clc1ccc(/C(Cc2nc3ccccc3[nH]2)=N\Nc2ccccc2)cc1,98,6,106,101,99,20,x,x,x,x,x,x,x
CCN(CC)CC(=O)n1c2c(c3ccccc31)CCCC2,81,7,-100*,71,78,9,81*,0,101,102,105,100,92
Cc1ccc(S(=O)(=O)CCN2C=CC(C(F)(F)F)=NCC2)cc1,93,7,94,100,u,x,x,x,x,x,x,x,x
O=C(COn1nnc2ccccc21)N1CCN(Cc2ccccc2)CC1,101,13,101,99,96,75,x,x,x,x,x,x,x
CSc1nc(C=Nc2ccccc2Cl)c(O)n1Cc1cccc(Cl)c1,105,3,106,104,u,x,x,x,x,x,x,x,x
Cc1cc(C)c2c(=O)n(CC(=O)Nc3cccc(F)c3)sc2n1,83,2,17*,71,u,x,83*,0,67*,98,17*,85,24*
CC(C)(C)c1nc(NCCN2CCOCC2)c2nnn(Cc3ccccc3Cl)c2n1,129,7,342,153*[activator],125,55,129*,10,99,70*,92,77,84
OC1CCN(c2ncnc3c2nnn3Cc2c(F)cccc2Cl)CC1,131,x,x,118,152*[activator],46,131*,0,81,70*,78,79,77
COCCCn1c(SCC(=O)NCc2ccccc2)nc2ccccc2c1=O,106,6,112,105,108,14,x,x,x,x,x,x,x
CN1CCN(NC(=O)c2ccc(Cl)s2)CC1,101,9,104,102,u,19,x,x,x,x,x,x,x
O=C1CC(NNc2nc3ccccc3s2)C(=O)N1c1ccccc1 (configuration not stated),98,24,100,101,96,28,x,x,x,x,x,x,x
CCOc1ccc(NC(=S)NC(=O)c2c(Br)cnn2C)c([N+](=O)[O-])c1,-40*,-2,224,-1.6*,-20*,12,x,-2,101,102,101,102,99
COc1cc2c(cc1NC(=S)NC(=O)/C=C/c1ccco1)oc1ccccc12,103,7,21*,89,99,4,103*,0,103,102,100,103,77
CCN1/C(=C/C=C/c2oc3ccc4ccccc4c3[n+]2CC)Oc2ccc3ccccc3c21,539*[activator],59*,369*[activator],126,616*[activator],205*,x,-1,127*[activator],526*[activator],264*[activator],431*[activator],458*[activator]
COc1ccc(OC)c(Cc2nnc(CCC(=O)N3CCCCC3c3nccs3)o2)c1 (configuration not stated),96,11,105,99,96,14,x,x,x,x,x,x,x
CCN(CC)CC(=O)Nc1scc2c1c(=O)oc1ccccc12,96,7,98,100,u,x,x,x,x,x,x,x,x
Cc1nc2ccc(NC(=O)N(C(C)C)C(C)C)cc2s1,98,82*,124,108,169*[activator],12,98*,1,102,102,101,99,104
O=C(O)c1ccc(N/N=C2/CCCc3ccccc32)cc1,114,33,104,101,u,x,x,x,x,x,x,x,x
N=C1C2=C3Sc4ccccc4N3CCCC2=NN1c1cccc(S(=O)(=O)O)c1,-11*,-2,-6.4*,8.6*,u,x,x,-1,100,97,100,99,85
